Compound activity (PubChem BioAssay)
Rows were chosen to be rich in hits. Some 3.9% of all compounds tested hit in one or more screens of this group.
BoNT-A LC inh2 = blocks Botulinum neurotoxin A light chain protease | multiplex microsphere protease substrate cleavage, flow cytometry | AID 588499 | inhibition, % at 10 µM | hit rate 0.17% among 360,000; further: plate controls were buffer without enzyme for full effect and enzyme alone for no effect
Bead autofluor = counter-screen for toxin protease inhibitors: compound fluorescence; compound autofluorescence counterscreen, microsphere flow cytometry; active compounds read high; fluorescence intensity (no concentration beside the values); hit rate 3.1% among 360,000; in the data active means fluorescence intensity above about 16000; inconclusive means no clear call, values can overlap the other calls
BoNT F protease = blocks Botulinum neurotoxin F light chain protease | inhibition, % at 10 µM | AID 588497 | Multiplex microsphere protease cleavage assay, flow cytometry | hit rate 0.22% among 360,000; in the data active means inhibition above about 35%, passing the limit was not always enough; inconclusive means no clear call, values can overlap the other calls; further: plate controls were buffer without enzyme for full effect and enzyme alone for no effect
MazEF act = MazEF (E. coli) toxin RNase activation | P0AE70 | FAM/BHQ RNA-DNA oligo cleavage fluorescence, 5 h | activation, % at 20 µM | hit rate 0.32% among 350,000 | AID 504720; in the data active means activation above about 50%
Target sequence (P0AE70 whole entry, looked up): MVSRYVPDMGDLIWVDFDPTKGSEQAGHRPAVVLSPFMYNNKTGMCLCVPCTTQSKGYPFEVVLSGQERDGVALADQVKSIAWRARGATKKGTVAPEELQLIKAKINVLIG
Anthrax LF inh2 = inhibitors of Bacillus anthracis lethal factor protease. multiplex microsphere protease cleavage assay, LF. inhibition, % at 10 µM. hit rate 0.12% among 360,000; further: plate controls were buffer without enzyme for full effect and enzyme alone for no effect
Vc quorum ag = inducers of Vibrio cholerae quorum light production without autoinducers; activation, % at 18.7 µM; hit rate 0.16% among 350,000; V. cholerae BH1578 lux reporter, luminescence, 6 h; in the data active means activation mostly above about 9.7%, no sharp cut-off; inconclusive means no clear call, values can overlap the other calls; inactive means mostly below about 3.7%
* marks the source's active call; other numbers are inactive results. Unless noted, no stated cut-off is given here; in the data, active means inhibition above about 30%; inconclusive means no clear call, values can overlap the other calls; inactive means below that.

C(=N\n1cnnc1)/c1ccc2c(c1)OCO2 was read as BoNT-A LC inh2 -1.7, Bead autofluor 24727*, BoNT F protease -2.6, MazEF act 2.4, Anthrax LF inh2 -0.5 and Vc quorum ag -5.6.
`O=C(CSc1nnc2ccccn12)c1ccc(Cl)cc1` gave BoNT-A LC inh2 -0.2, Bead autofluor 4107, BoNT F protease 1.8, MazEF act -0.2, Anthrax LF inh2 -6.4 and Vc quorum ag -0.9.
`O=C(NCc1ccccc1)C(c1cccs1)N(C(=O)c1csnn1)C1CC1` (centres undefined) gave BoNT-A LC inh2 -0.6, Bead autofluor 21285*, BoNT F protease -0.6, MazEF act 2.9, Anthrax LF inh2 1.9 and Vc quorum ag -6.2.
Screening CN(c1ccc(OCC(=O)N2CCC(C(N)=O)CC2)cc1)S(=O)(=O)c1cccs1 returned BoNT-A LC inh2 inconclusive, Bead autofluor 21812*, BoNT F protease 1.0, MazEF act 9.6, Anthrax LF inh2 -6.7 and Vc quorum ag inactive.
CCC(CC)C(=O)Nc1cccc(C(=O)Nc2ccc(S(N)(=O)=O)cc2)c1 was read as BoNT-A LC inh2 -0.8, Bead autofluor 3823, BoNT F protease -5.0, MazEF act 2.5, Anthrax LF inh2 -6.0 and Vc quorum ag -0.4.
For O=C(NCc1ccccc1)NC1(C(=O)N2CCOCC2)CCCCC1 the results were BoNT-A LC inh2 0.5, Bead autofluor 2828, BoNT F protease 4.7, MazEF act 1.5 and Anthrax LF inh2 -1.8.
CC(C)c1ccc(-c2nnn(Cc3nc4ccccc4s3)n2)cc1 was read as BoNT-A LC inh2 -1.6, Bead autofluor 16755*, BoNT F protease -7.3, MazEF act -2.6, Anthrax LF inh2 -4.4 and Vc quorum ag -4.0.
For Cc1ccc(S(=O)(=O)N2CCOCC2)cc1NC(=O)COC(=O)CSc1ccc(Br)cc1C the results were BoNT-A LC inh2 2.3, Bead autofluor 22185*, BoNT F protease 2.2, MazEF act 1.3, Anthrax LF inh2 2.4 and Vc quorum ag -2.1.
Screening CCN1CCN(c2ccc(NC(=O)c3cccc4ncccc34)cc2)CC1 returned BoNT-A LC inh2 inconclusive, Bead autofluor 22120*, BoNT F protease -10.3, MazEF act 2.8, Anthrax LF inh2 -11.8 and Vc quorum ag -1.4.
COc1ccc(OC)c(N(CC(=O)N2CCC(C)CC2)S(=O)(=O)c2ccc(OC)c(OC)c2)c1 was read as BoNT-A LC inh2 -0.5, Bead autofluor inconclusive, BoNT F protease -6.5, MazEF act 5.3, Anthrax LF inh2 -38.5 and Vc quorum ag -0.2.
`O=C(NCCCCNC(=O)C1CCCC1)C1CCCC1` gave BoNT-A LC inh2 0.0, Bead autofluor 22858*, BoNT F protease 2.5, MazEF act 0.4, Anthrax LF inh2 0.1 and Vc quorum ag inactive.
